Shown are actives, neighbours in structure and some others; about 5% of the full set was active somewhere.
VACV Venus inh: inhibitors of vaccinia virus (Venus reporter); 330,000 compounds, 0.46% hits; AID 720580; Vaccinia virus Venus reporter expression, fluorescence; Potency, µM (series often up to 36.5 µM), for inactives: at the highest dose activity change, negative = inhibition, most hits filed as inhibitors; calls by dose curve; tested in A549 cells; also: potency is read from the fitted curve at half-maximal effect; nearly all actives have a fitted effect of over 30% in size
LmPK inhibitor: LmPK (Leishmania mexicana) enzyme inhibition; 290,000 compounds, 0.37% hits; Q27686; AID 1721; Potency, µM (titrated, usually from 57.5 µM), for the others: at the top dose activity change, negative = inhibition, actives largely listed as inhibitors; purified LmPK, Kinase-Glo ATP luminescence, 1 h; also: potency is read from the fitted curve at half-maximal effect
Target sequence (Q27686 whole entry, looked up): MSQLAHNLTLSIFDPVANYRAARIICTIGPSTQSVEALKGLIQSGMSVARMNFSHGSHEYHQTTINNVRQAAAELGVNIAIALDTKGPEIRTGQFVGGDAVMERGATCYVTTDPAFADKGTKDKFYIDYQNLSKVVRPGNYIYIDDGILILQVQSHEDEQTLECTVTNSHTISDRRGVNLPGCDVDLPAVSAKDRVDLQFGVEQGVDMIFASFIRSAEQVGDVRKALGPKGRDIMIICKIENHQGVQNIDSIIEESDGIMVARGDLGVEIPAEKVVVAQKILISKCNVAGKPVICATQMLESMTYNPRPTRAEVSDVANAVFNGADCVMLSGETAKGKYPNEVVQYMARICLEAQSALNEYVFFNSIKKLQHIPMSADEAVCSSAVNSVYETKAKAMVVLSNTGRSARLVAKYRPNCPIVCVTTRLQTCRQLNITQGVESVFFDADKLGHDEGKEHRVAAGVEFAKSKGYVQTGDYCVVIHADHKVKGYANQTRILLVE
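Screened at intermediate enzyme activity to detect both inhibitors and activators: LmPK at 0.1 nM, with a 0.5 nM enzyme column as activation reference. PEP 0.5 mM, ADP 0.1 mM; ATP detected by luminescence after 1 h.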
Vaccinia mCherry: inhibitors of vaccinia virus infection (mCherry reporter signal); Vaccinia virus mCherry reporter infection, fluorescence; Potency, µM (series often up to 36.5 µM), inactives show at the top dose activity change, negative = inhibition, hits mostly inhibitors; 310,000 compounds, 0.63% hits; calls by dose curve; tested in A549 cells; also: potency is read from the fitted curve at half-maximal effect; nearly all actives have a fitted effect of over 35% in size
TbPYK inhibitor: blocks Trypanosoma brucei pyruvate kinase. Q57TT1. TbPYK enzyme, Kinase-Glo Plus ATP luminescence, 45 min. Potency, µM (titrated, usually from 76.8 µM), for inactives: at the top dose activity, negative = inhibition, usual class: inhibitors. 410,000 compounds, 0.12% hits. AID 624173; also: potency is read from the fitted curve at half-maximal effect; nearly all actives have a fitted effect of over 50% in size
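T. brucei PYK with substrate was exposed to pin-transferred compounds across a concentration series, then started with 130 uM ADP (final). After 45 min at room temperature, Kinase-Glo Plus luminescence was read, normalized and curve-fitted.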
HCMV inh: blocks human cytomegalovirus replication; HFF cells, HCMV-luciferase reporter, 72 h; hits give low values; activity change, negative = inhibition, % at 57.5 µM; 410,000 compounds, 4.5% hits; in the data active = activity change below about -60%; inconclusive = no clear call, values can overlap the other calls; inactive = above about -39%
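HFF cells seeded 16 h at 37C, treated with compounds, infected with luciferase-reporter HCMV at MOI 1 PFU/cell; luciferase read at 72 h post infection, normalized to buffer-only and Salinomycin controls.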
Starred values were filed as active, the others as inactive; i = inactive; ? = inconclusive; · = no result shown; ! = not active in a repeat; [ ] = remark or other dose. Unless noted, calls follow the shape of the dose curve; as a rule, active = well fitted curve in the direction sought with a large enough effect; inconclusive = small, poorly fitted or top-dose-only effect, or another doubt; inactive = no such curve, though single readings can be large; an effect the other way counts as inactive or inconclusive. % is scaled to controls: 0 for no effect and ±100 for the full control effect.

SMILES	VACV Venus inh	LmPK inhibitor	Vaccinia mCherry	TbPYK inhibitor	HCMV inh
Cc1cccc(CS(=O)(=O)c2ncc(Cl)c(C(=O)NCc3ccc4c(c3)OCO4)n2)c1	·	-2.7%	·	-11.5%	-77.8*
COc1cccc(CN(C)CC(=O)Nc2ccccc2C(=O)NC2CC2)c1	·	·	·	-4.0%	-13.2
Nn1c(SCc2ccc(Br)cc2)nnc1-c1ccncc1	·	0.0%	·	-0.4%	-63.0*
COC(=O)c1ccc(CO/N=C/c2ccc(OC)cc2OC)cc1	·	0.1%	·	3.2%	-15.0
CC(=O)OCC(=O)Nc1ccc(SC(F)F)cc1	-18.1%	-5.9%	i	-6.3%	-12.1
COc1ccc(C(=O)C2CCCN(Cc3cccn3-c3nccs3)C2)cc1F (stereo not given)	-14.3%	-1.6%	-28.5%	1.4%	-64.5*
CC(Oc1ccc2c(c1)c1ccnc3c4ccccc4c(=O)n2c13)C(=O)NCCN1CCOCC1 (stereo not given)	?	5.5%	-2.7%	4.0%	-89.5*
COc1ccc(-c2coc3cc4oc(=O)c5ccccc5c4cc23)cc1F	-30.0%	1.1%	-8.9%	0.3%	-84.5*
Cc1ccc(C)c(S(=O)(=O)NCCC(=O)N2CCCC(C(N)=O)C2)c1 (stereo not given)	·	·	·	4.0%	-82.7*
CCCCN(C)CCCNC(=O)c1cn(CC)c2ccc(S(=O)(=O)N3CCc4ccccc4C3)cc2c1=O	-10.8%	-0.6%	-9.8%	-4.2%	-67.6*!
CCCCN(CC(=O)Nc1c(C)cccc1CC)C(=O)SCC	-18.5%	2.4%	-19.9%[1.46 µM]	3.8%	·
COc1ccc(C2/C=C\CN(S(=O)(=O)/C=C/c3ccccc3)[C@H](Cc3ccccc3)C(=O)N2Cc2ccc(F)cc2)cc1 (stereo not given in full)	-3.5%	-3.9%	-9.0%	-15.0%	·
CCOC(=O)c1c(C)n(-c2ccc(C)cc2)c2ccc(O)c(CN(C)C)c12	-20.9%	0.4%	?	-1.7%	-88.3*
COc1ccc(C(=O)Nc2ccc(OCC(F)(F)C(F)F)c(C(F)(F)F)c2)cc1OC	?	-1.8%	?	13.1%	-98.8*
CCOC(=O)C1=C(CC)OC(N)=C(C#N)C1c1cccs1 (stereo not given)	-17.7%	2.9%	-9.0%	-16.6%	32.3
CCCCn1c2ccc(F)cc2c2nnc(SCCN3CCCCC3)nc21	?	0.0%	-7.2%	-11.0%	-30.3
CC(NC(=S)NCCc1ccccc1)C(c1cccs1)N1CCN(Cc2ccccc2)CC1 (stereo not given)	?	1.0%	i	-1.3%	-80.7*
CCOc1cc(C(=O)NN=C2CCCC2)cc(OCC)c1OCC	·	-0.1%	·	-6.8%	-75.9*
COC(=O)CN1C(CN2CCOCC2)=Nc2ccc(Br)cc2C1c1ccccc1 (stereo not given)	0.4%[7.34 µM]	2.9%	i[7.34 µM]	1.6%	-31.8
CC1(C)CC2CC(C)(CN2C(=S)Nc2ccccc2)C1 (stereo not given)	-9.7%	-4.7%	-13.5%	-1.1%	-61.2*
Cc1nn(Cc2ccccc2Cl)c(C)c1NC(=O)c1nc2ncccn2n1	-11.3%	-4.5%	-20.4%[1.46 µM]	4.8%	-62.7*
O=C(COc1cccnc1[N+](=O)[O-])NC1CCS(=O)(=O)C1 (stereo not given)	-2.6%	-0.1%	-12.2%	-4.8%	27.2
O=C(CSc1nc(C2CC2)nc2ccccc12)Nc1ccccc1Cl	-6.4%	-6.1%	i	0.9%	4.0
CCOC(=O)c1c(CSc2ccc(C)cc2)n(C)c2cc(Br)c(O)c(CN(C)C)c12	·	1.4%	·	-26.0%	-62.7*
C[C@@H](NC(=O)[C@@H]1Cc2ccccc2CN1)C(=O)NCC1CCCO1 (stereo not given in full)	·	4.9%	·	-5.3%	-22.5
SMILES	VACV Venus inh	LmPK inhibitor	Vaccinia mCherry	TbPYK inhibitor	HCMV inh
Cc1ccc2[nH]c(CSc3nnc(NC(=O)c4ccccc4C)s3)cc(=O)c2c1	-21.6%	·	-7.4%	0.7%	-73.7*
COc1cccc2c1C(=O)c1c(O)c3c(c(O)c1C2=O)C[C@](O)(C(C)=O)C[C@H]3O[C@@H]1C[C@@H](N)[C@@H](O)[C@@H](C)O1	480.5%	·	43.5%	8.7%	-100.0*
COCCCNC(=O)C[C@H]1C[C@H](C(=O)N2CCOCC2)[C@@]2(CCC3CCCC3)c3[nH]c4cc(-c5ccco5)ccc4c3CCN2C1=O	?	·	-11.4%	-8.7%	8.7
Cc1c(Cl)cccc1NC(=O)CCS(=O)(=O)c1cccc2nonc12	0.6%	-6.4%	0.4%	4.2%	-36.3
CCC1=Nc2cc(C(=O)NCc3ccco3)ccc2Sc2ccc(Cl)cc21	?	-1.6%	-4.4%	3.0%	-66.6*
CC(NC(=O)c1c(O)nc2ccccn2c1=O)c1ccccc1 (stereo not given)	-7.2%	·	-5.0%	-6.6%	-20.8
Cc1nonc1NC(=O)CSc1nc(C2CCCCC2)nc2ccccc12	·	3.1%	·	-12.2%	-88.3*
C=CC(=O)N1C/C=C\C(c2ccc(OC)cc2)N(Cc2ccc(F)cc2)C(=O)C1 (stereo not given)	0.891µM*	2.0%	?	-4.5%	7.2
c1ccc(-c2cc3nc(NCC4CC4)nc(NCC4CCCCC4)c3s2)cc1	?	·	-23.8%	1.5%	-91.9*
CCN(CC)c1ccc(/C=C2/SC(=O)N(C(C)C)C2=O)o1	57.8%	-6.4%	-20.9%	?	-86.0*
N#Cc1c(N)n(CCNC(=O)c2ccccc2)c2nc3ccccc3nc12	·	-2.1%	·	0.2%	-66.1*
COc1ccccc1NC(=S)N(Cc1ccco1)Cc1cc2cc(C)c(C)cc2[nH]c1=O	?	3.4%	?	-11.0%	-61.9*
COc1ccc(NS(=O)(=O)c2cccc(C(=O)NCC3(N4CCOCC4)CCCCC3)c2)cc1	-17.3%	-4.1%	i	-9.6%	-67.0*
COc1ccc(C(=O)NCCS(=O)(=O)N2CCN(C(=O)c3ccco3)CC2)cc1	-2.3%	·	-2.2%	3.9%	5.5
O=C(c1cc(-c2ccccc2)nc2ccccc12)N1CCCC1	-3.7%	-7.7%	1.4%	0.5%	10.5
COc1cc(/C=N/NC(=O)c2cc(-c3ccccc3OC(C)C)nc3ccccc23)ccc1O	7.7%	-5.0%	12.6µM*	0.0%	-20.9
CCOC(=O)C1(C)CCCN1C(=O)c1cccc(OC)c1 (stereo not given)	-12.8%	·	5.8%	0.6%	12.8
COCCN(C(=O)COC(=O)CCn1c(C)csc1=O)c1c(N)n(Cc2ccccc2)c(=O)[nH]c1=O	-12.9%	·	-11.4%	-9.6%	-4.5
Cc1cc(S(=O)(=O)N(Cc2ccc(F)cc2)CC2CCCO2)ccc1-n1cnnn1 (stereo not given)	-16.0%	3.7%	-20.0%	-9.0%	-2.9
O=C(CSc1ccc(-c2ccco2)nn1)NCc1ccc(F)cc1	-3.3%	-1.2%	i	4.5%	-5.1
Cc1sc2ncnc(N/N=C/c3ccccc3O)c2c1C	?	0.9%	3.55µM*	3.0%	-100.5*
COc1ccc(NS(=O)(=O)c2cccc(C(=O)NC3CCN(Cc4ccccc4)CC3)c2)cc1	-19.4%	-11.8%	-23.0%	-1.5%	-65.4*
CC(C)CC(=O)NCCc1ccncc1	·	-0.6%	·	-0.4%	-19.5
CCCC(=O)NCCc1cc2c(C)ccc(C)c2[nH]c1=O	-7.2%	-3.8%	i	0.0%	?
